Measurements from PubChem BioAssay (NCATS).
Results filed as inconclusive are left out. Values without a mark were called inactive. Calls of active or inactive are those of the source. Calls follow the shape of the dose curve; as a rule, active = well fitted cell-killing curve with a large enough effect; inconclusive = small, poorly fitted or top-dose-only effect, or effect the other way; inactive = no such curve, though single readings can be large or run the other way.

Test: Viability qHTS for spleen associated tyrosine kinase inhibitor (SYKi) drug resistant MV4-11 cells (AID 1963824); also: nearly all actives have a fitted effect of over 35% in size
Conditions: SYKi-resistant MV4-11 viability, CellTiter-Glo, 72 h; series mostly up to 45 µM; viability, % of control: at the top concentration
Source text: Department of Medicine, Hematology/Oncology
University Hospital Frankfurt, Germany.
Trials have shown promising clinical activity of the selective SYK inhibitor entospletinib in patients with high expressing HOXA9/MEIS1 acute leukemias. As the development of resistance mechanisms is a common problem in the use of targeted drugs, we performed a chemical library screen to identify drug sensitivities in SYK inhibitor resistant AML cells. […] Glucocorticoids are potent immunosuppressants which work in part by inhibiting the transcription of cytokine genes.
Described herein is a viability screen to look for activity in the SYK inhibitor drug resistant cell line against four NCATS compound libraries (MIPE 5.0, NPC, NPACT, and Kinase) totaling 11372 compounds. Active hits were reacquired for confirmation and further secondary assay testing.
SEQUENCE No. (e.g., 1, 2, 3, etc.); […] (e.g., Cells, Incubation, Reagent, etc.); VALUE; DESCRIPTION.
1; Media; 2uL; white, solid-bottom Corning assay plate.
2; Compounds; 23nL; Echo acoustic dispenser.
3; Cell; 5uL; 500 cells per well.
4: Incubation; 72hr; 37 C, 5% CO2, 95% humidity.
5; Reagent; 3uL; CellTiter-Glo reagent (Promega).
6; Incubation; 10min; room temperature.
7; Detection; Luminescence; ViewLux plate reader (PerkinElmer).
NOTES (numbers refer to Sequence numbers above
1. Quantitative high-throughput screening (qHTS) of small molecule compounds was conducted on drug resistant SYKi MV4-11 cell line.
2. Twenty-three nanoliter of small molecule compounds were added to each assay plates using the Echo acoustic dispenser (Beckman Coulter).
3. Cells were seeded into the assay plates at a final density of 500 cells in 5uL of media per well using the Multidrop Combi dispenser.
4. Plates were covered with stainless steel gasketed lids and incubated for 72 hours at standard cell culture conditions.
5. Viability was assessed by adding 3uL of CellTiter-Glo detection reagent (Promega).
6. Plates were covered with gasket lids and incubated for 10 minutes at room temperature.
7. Luminescence was measured on a ViewLux plate reader (PerkinElmer).
Potency is read from the fitted curve at half-maximal effect.

Question: Which Potency does the source give for CC1(C)CC[C@]2(NC(=O)C(C)(F)F)CC[C@]3(C)[C@H](C(=O)C=C4[C@@]5(C)C=C(C#N)C(=O)C(C)(C)[C@@H]5CC[C@]43C)[C@@H]2C1 here?
Answer: 2.63 µM (active)

Question: Which “viability, % of control” value does the source give for Nc1ccn(CC(CO)OCP(=O)(O)O)c(=O)n1 (stereo not drawn) here?
Answer: 99.1%

Question: With COC(=O)[C@]12CCC(C)(C)C[C@H]1[C@H]1C(=O)C=C3[C@@]4(C)C=C(C#N)C(=O)C(C)(C)[C@@H]4CC[C@@]3(C)[C@]1(C)CC2 as the compound, how does the Potency read?
Answer: 2.63 µM (active)
